Laboratory results reported in the supplement of paper PMC11732987, “Enantioselective OTUD7B fragment discovery through chemoproteomics screening and high-throughput optimisation” (Communications Chemistry, 2025).

Key:
Experiment in all cases: log2 ratio of Biotin-Ahx-Ub-VS probe labelling (fragment/DMSO); higher = less target engagement (more negative = stronger competition), active = hit call of the paper (q ≤ 0.05, log2 ratio ≤ -1)
Conditions in all cases: compound concentration: 200 uM; treatment time: 3 h
[1] = molecular target: T1, ALG13 (UniProt Q9NP73)
T1 sequence (whole entry): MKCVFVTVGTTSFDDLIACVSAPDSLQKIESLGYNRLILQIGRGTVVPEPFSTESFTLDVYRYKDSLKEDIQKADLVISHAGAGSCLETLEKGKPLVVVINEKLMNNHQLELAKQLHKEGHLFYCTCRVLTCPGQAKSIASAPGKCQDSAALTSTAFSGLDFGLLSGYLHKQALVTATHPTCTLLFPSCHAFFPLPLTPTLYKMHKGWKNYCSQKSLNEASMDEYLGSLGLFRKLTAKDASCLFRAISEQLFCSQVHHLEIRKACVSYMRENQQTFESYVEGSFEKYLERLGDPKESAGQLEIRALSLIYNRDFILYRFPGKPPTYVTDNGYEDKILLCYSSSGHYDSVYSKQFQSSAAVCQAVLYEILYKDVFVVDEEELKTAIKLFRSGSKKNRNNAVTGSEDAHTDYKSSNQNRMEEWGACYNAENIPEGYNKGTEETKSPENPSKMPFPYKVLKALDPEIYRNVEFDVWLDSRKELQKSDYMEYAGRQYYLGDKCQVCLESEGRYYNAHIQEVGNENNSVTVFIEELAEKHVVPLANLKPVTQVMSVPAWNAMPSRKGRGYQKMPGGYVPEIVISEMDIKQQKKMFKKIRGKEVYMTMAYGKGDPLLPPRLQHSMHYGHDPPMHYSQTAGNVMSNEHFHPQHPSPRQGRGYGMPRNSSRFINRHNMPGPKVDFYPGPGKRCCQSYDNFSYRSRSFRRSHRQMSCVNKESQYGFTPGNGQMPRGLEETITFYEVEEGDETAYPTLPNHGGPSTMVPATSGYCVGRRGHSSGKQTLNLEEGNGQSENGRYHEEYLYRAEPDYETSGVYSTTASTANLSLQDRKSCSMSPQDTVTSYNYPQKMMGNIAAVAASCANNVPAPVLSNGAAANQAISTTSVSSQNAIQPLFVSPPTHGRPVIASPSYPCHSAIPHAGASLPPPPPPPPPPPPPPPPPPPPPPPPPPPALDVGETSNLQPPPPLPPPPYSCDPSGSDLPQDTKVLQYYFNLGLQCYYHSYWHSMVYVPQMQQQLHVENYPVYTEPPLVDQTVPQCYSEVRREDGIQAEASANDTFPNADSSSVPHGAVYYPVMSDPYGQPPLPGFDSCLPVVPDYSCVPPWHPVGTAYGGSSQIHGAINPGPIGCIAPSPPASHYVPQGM
Method in brief: (§1)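 Labelling with Biotin-Ahx-Ub-VS (0.5 µM final, 1 h) followed a 3 h triplicate treatment of HEK293T lysate (495 µg per sample, Tris/CHAPS/IGEPAL buffer with protease inhibitors) with fragment at 200 µM or vehicle. Labelled DUBs were NeutrAvidin-enriched, digested with LysC and trypsin, and run by diaPASEF LC-MS/MS. The values, average log2 fragment/vehicle ratios by unpaired t-test, come from global-median-normalised Spectronaut label-free quantities. Proteins with ≥2 unique peptides were used.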

[2] = molecular target: ATXN3 (UniProt P54252)
ATXN3, sequence (P54252 whole entry): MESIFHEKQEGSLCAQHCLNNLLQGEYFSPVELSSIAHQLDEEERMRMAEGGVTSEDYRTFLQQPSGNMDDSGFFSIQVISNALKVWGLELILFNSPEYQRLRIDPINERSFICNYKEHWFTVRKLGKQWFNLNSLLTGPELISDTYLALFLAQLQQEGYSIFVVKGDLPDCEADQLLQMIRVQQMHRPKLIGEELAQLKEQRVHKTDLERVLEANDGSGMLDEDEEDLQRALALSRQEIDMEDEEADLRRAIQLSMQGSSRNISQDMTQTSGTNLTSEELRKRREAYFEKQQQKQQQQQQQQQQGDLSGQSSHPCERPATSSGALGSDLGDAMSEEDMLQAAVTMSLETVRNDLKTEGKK
Method in brief: as §1

[3] = molecular target: T2, BAP1 (UniProt Q92560)
T2 sequence (whole entry): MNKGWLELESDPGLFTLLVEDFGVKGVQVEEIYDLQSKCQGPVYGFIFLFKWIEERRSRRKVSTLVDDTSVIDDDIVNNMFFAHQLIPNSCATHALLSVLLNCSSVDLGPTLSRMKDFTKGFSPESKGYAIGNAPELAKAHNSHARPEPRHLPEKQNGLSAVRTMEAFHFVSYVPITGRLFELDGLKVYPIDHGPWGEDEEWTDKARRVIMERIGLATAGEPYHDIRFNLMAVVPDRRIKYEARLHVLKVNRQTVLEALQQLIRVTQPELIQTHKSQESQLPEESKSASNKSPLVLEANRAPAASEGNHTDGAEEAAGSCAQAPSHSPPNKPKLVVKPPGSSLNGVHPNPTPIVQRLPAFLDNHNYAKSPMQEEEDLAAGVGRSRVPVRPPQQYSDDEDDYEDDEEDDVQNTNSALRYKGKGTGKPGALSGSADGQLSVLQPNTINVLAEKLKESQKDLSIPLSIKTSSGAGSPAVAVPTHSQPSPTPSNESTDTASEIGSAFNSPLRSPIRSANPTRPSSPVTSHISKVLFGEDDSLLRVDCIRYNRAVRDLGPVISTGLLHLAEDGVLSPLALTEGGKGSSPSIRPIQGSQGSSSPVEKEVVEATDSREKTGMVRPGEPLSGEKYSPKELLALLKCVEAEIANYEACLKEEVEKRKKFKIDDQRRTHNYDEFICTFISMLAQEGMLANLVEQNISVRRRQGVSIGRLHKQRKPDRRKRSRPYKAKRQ
Method in brief: as §1

[4] = molecular target: EIF3F (UniProt O00303)
EIF3F, sequence (O00303 whole entry): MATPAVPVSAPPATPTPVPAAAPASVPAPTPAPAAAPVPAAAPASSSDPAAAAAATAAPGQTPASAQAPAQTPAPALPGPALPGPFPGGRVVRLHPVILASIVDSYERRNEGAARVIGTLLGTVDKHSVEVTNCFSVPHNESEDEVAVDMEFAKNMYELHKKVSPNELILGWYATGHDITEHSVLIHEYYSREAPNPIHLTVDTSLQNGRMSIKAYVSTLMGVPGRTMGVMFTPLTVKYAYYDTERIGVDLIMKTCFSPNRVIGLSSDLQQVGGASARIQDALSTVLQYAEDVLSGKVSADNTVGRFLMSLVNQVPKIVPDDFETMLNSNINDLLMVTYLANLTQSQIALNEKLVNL
Method in brief: as §1

[5] = molecular target: EIF3H (UniProt O15372)
EIF3H, sequence (O15372 whole entry): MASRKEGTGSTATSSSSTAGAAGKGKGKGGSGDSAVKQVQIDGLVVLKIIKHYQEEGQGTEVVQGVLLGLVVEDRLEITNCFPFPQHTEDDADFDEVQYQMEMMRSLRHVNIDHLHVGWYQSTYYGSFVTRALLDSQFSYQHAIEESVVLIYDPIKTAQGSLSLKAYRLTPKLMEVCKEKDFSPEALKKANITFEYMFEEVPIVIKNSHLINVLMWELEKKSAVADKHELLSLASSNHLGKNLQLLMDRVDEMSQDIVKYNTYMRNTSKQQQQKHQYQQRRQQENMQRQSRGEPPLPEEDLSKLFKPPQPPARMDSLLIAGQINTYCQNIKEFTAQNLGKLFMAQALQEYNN
Method in brief: as §1

[6] = molecular target: T3, FAM105A (UniProt Q9NUU6)
T3 sequence (whole entry): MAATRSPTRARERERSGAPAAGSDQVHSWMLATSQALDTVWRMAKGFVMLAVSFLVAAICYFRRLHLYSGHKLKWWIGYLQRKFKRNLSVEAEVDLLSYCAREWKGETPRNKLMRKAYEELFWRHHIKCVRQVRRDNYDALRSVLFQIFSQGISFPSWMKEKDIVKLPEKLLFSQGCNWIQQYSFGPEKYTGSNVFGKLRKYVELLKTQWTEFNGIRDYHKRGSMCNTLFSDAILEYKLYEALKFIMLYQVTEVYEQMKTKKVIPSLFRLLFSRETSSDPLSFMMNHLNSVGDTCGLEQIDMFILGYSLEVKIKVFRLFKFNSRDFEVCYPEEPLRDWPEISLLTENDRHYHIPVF
Method in brief: as §1

[7] = molecular target: OTUB1 (UniProt Q96FW1)
OTUB1, sequence (Q96FW1 whole entry): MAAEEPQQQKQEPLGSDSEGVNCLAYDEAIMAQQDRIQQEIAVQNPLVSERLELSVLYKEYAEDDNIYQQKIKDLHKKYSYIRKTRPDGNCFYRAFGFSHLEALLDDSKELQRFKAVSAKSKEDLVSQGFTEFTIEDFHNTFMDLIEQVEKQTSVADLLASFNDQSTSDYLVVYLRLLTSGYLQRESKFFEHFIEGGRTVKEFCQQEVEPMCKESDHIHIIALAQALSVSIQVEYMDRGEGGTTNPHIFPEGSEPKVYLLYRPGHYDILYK
Method in brief: as §1

[8] = molecular target: T4, OTUD4 (UniProt Q01804)
T4 sequence (whole entry): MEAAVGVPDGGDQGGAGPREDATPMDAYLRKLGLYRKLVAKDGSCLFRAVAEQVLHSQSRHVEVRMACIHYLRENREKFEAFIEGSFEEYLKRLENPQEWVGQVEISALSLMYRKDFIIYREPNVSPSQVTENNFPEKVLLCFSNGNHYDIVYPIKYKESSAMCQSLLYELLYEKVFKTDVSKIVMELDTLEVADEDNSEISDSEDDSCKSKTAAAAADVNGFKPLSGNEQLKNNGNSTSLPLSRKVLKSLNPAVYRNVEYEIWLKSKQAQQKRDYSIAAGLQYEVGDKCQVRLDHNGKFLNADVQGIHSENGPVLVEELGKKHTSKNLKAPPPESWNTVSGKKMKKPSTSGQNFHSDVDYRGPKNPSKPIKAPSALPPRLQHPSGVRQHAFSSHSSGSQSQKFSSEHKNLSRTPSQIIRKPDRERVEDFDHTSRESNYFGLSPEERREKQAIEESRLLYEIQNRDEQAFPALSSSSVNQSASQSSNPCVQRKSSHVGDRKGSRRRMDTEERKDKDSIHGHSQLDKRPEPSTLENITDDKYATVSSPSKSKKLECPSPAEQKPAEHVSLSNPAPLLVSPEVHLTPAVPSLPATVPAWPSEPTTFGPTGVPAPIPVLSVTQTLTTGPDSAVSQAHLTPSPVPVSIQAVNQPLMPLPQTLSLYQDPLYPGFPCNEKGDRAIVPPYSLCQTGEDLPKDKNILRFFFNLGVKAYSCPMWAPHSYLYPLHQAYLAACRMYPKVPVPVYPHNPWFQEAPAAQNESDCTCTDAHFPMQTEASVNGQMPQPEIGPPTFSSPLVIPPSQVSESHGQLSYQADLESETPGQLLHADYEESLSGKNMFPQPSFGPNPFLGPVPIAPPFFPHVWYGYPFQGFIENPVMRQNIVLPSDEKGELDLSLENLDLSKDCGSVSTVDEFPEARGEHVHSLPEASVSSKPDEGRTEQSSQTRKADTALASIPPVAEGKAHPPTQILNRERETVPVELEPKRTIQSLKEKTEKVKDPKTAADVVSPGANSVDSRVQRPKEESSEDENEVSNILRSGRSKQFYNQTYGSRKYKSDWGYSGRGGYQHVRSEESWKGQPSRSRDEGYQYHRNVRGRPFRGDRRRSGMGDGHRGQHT
Method in brief: as §1

[9] = molecular target: T5, OTUD5 (UniProt Q96G74)
T5 sequence (whole entry): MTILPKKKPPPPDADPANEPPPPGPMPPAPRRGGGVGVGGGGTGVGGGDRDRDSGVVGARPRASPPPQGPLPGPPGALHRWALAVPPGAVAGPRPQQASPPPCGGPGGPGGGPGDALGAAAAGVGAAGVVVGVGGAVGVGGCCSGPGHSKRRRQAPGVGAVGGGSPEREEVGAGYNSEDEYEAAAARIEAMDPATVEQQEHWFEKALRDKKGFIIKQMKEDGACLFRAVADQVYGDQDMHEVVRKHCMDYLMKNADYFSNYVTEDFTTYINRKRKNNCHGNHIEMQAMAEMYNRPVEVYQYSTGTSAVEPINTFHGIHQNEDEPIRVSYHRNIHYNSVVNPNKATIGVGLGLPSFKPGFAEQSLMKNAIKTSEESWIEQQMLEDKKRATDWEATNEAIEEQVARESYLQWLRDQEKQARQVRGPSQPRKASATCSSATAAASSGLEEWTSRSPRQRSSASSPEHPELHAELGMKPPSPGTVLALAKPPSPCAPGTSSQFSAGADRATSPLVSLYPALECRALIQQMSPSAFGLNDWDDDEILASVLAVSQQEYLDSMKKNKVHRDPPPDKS
Method in brief: as §1

Measured: log2 ratio of Biotin-Ahx-Ub-VS probe labelling

O=C(CCl)N1CCC[C@@H]1c1ccon1
active: [2] -1.28 | [3] -2.4
inactive: [1] 0.188 | [4] -0.585 | [5] 0.193 | [6] 0.198 | [7] -0.236 | [8] -0.381 | [9] -0.427
